Inhibition data for 37 compounds are collected here from ChEMBL document CHEMBL3433997, “St. Jude Leishmania screening dataset” (2016).

Common to all, as to type: functional
The target of assay [1] is Solute carrier family 2, facilitated glucose transporter member 1 (Homo sapiens) (UniProt P11166). Nature of the assay: ST_JUDE_LEISH: Cytotoxicity at 2uM final concentration against transgenic Leishmania Mexicana promastigotes LmGLUT1 that are glucose transport deficient and complemented with the human glucose transporter GLUT1. Activity is measured by DNA content using SYBR green in vitro.
Sequence of Solute carrier family 2, facilitated glucose transporter member 1 (Homo sapiens) (P11166 whole entry): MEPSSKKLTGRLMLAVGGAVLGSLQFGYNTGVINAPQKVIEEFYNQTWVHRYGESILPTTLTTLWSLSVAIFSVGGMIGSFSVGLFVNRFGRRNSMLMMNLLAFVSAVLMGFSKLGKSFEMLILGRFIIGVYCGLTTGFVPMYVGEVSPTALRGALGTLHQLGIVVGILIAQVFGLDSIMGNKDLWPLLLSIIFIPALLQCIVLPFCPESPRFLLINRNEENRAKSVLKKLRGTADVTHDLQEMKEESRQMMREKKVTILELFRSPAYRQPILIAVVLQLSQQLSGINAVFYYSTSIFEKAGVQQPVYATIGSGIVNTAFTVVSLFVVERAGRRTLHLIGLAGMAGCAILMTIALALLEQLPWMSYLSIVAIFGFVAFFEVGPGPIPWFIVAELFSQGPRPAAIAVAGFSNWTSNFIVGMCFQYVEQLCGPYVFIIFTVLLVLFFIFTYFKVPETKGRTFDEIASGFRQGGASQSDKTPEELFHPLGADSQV

Assay [2] has as its target Hexose transporter 1 (Plasmodium falciparum) (UniProt O97467). Nature of the assay: ST_JUDE_LEISH: Cytotoxicity at 2uM final concentration against transgenic Leishmania Mexicana promastigotes LmPfHT that are glucose transport deficient and complemented with the Plasmodium falciparum hexose transporter. Activity is measured by DNA content using SYBR green in vitro.
In assay [3] the target is Glucose transporter (Leishmania mexicana) (UniProt O61059). Nature of the assay: ST_JUDE_LEISH: Cytotoxicity at 2uM final concentration against transgenic Leishmania Mexicana promastigotes LmGT2 that are glucose transport deficient and complemented with the L. Mexicana glucose transporter 2. Activity is measured by DNA content using SYBR green in vitro.

In the case of `CN(C)C(=O)c1ccc(CN(Cc2ccc3c(c2)OCCO3)Cc2ccc3c(c2)OCO3)cc1`, the results for the inhibition in assay [1], in assay [2] and in assay [3] were 3.62%, 3.62% and 3.97%, respectively.
For the compound `O=C(NC1CCCCC1)N(Cc1ccc(-c2ccc(CNCc3ccc4c(c3)OCO4)cc2)cc1)C1CCN(Cc2ccccc2)CC1`, the inhibition in assay [1] came out at 2.03%; in assay [2], 1.63%; in assay [3], 1.56%.
Taken in the same sequence, the figures for `CC(C)Cn1c(Sc2ccc(C#N)c([N+](=O)[O-])c2)nnc1-c1ccc(N(C)C)cc1` were -0.55%, 0.63% and -4.37%.
Taken in the same sequence, the figures for `Cc1cc(Nc2ccccc2)nc(Nc2ccccc2C)n1` were 5.24%, 4.32% and 0.47%.
Consider `CC(=O)c1ccc2c(c1)CCN(CCC1CCC(NC(=O)c3cc4ccccc4[nH]3)CC1)CC2` (stereo unspecified), for which the results for the inhibition in assay [1], in assay [2] and in assay [3] were 2.67%, -0.31% and 3.71%, respectively.
For the compound `CCc1ccc(C2CCN(CCCCNC(=O)c3ccc(NC(=O)c4ccc(Cl)cc4)cc3)CC2)c(OC)c1`, the inhibition in assay [1] stood at 9.49%; in assay [2], 2.21%; in assay [3], 1.66%.
As for `OCCNc1nc(Nc2ccccc2)nc2ccccc12`, the inhibition in assay [1] stood at 8.68%; in assay [2], 7.01%; in assay [3], 2.07%.
For `CCCC(C(=O)OCCN(CC)CC)(c1ccc(Cl)cc1)c1ccc(Cl)cc1`, in that order: 4.77%, 5.49% and 7.04%.
For `O=C(NCCCN1CCCC1=O)c1cnc(N2CCC(Oc3ccccc3)CC2)c(Cl)c1`, in that order: 0.56%, 3.58% and 0.19%.
`C=CCc1cccc(OC)c1OCCCON1C(=N)N=C(N)NC1(C)C`: the inhibition is -0.04% in assay [1], 0.37% in assay [2] and 0.43% in assay [3].
In the case of `C[C@@H](COc1ccc(-c2ccccc2)cc1)CON1C(N)=NC(N)=NC1(C)C`, the inhibition in assay [1] was found to be 69.6%; in assay [2], 76.5%; in assay [3], 50.3%.
For `O=C(NCCCN1CCC(N2CCCCC2)CC1)c1ccc(N2CCOc3ccccc32)s1`, in that order: 1.25%, 0.98% and 3.19%.
For `N#Cc1ccc(NC(=O)Nc2ccc(OC(F)(F)F)cc2)cc1`, in that order: 2.17%, 1.59% and -0.05%.
Regarding `COC(=O)CCn1c(C2CCN(CC3CCC(NC(=O)/C=C/c4ccc(Cl)c(Cl)c4)CC3)CC2)nc2ccccc21` (stereo unspecified), the inhibition in assay [1] came to 0.97%; in assay [2] it was 2.03%; in assay [3], 3.04%.
Taken in the same sequence, the figures for `Cc1onc(-c2ccccc2)c1C(=O)Nc1nc(-c2ccccn2)nc2ccsc12` were 2.38%, 1.96% and 0.03%.
In the case of `CCN1CCN(CC(O)CNC(=O)Nc2ccc(Cl)cc2)CC1` (stereo unspecified), the inhibition in assay [1] was found to be 8.67%; in assay [2] it was 8.82%; in assay [3], 6.63%.
For `CC[C@@H]([C@@H](CC(C)C)C(=O)N[C@@H](CCCCNC(=O)OCc1ccccc1)C(=O)Nc1ccccn1)N(O)C=O`, in that order: 4.89%, 4.71% and 3.88%.
Turning to `CC(c1cccc(Nc2nccc(-c3c(-c4cccc(NC(=O)c5c(F)cccc5F)c4)nn4ncccc34)n2)c1)S(C)(=O)=O` (stereo unspecified), the inhibition is -2.21% in assay [1], 1.6% in assay [2] and 0.35% in assay [3].
As to `Brc1cc(Br)c2c(c1)C(NCCCNC1CCNc3c(Br)cc(Br)cc31)CCN2` (stereo unspecified), the inhibition in assay [1] was found to be 1.08%; in assay [2], 0.89%; in assay [3] it was 0.34%.
For `CC(=O)Nc1cccc(-c2cnc(N)c3cc(-c4ccc5c(c4)OCO5)ccc23)c1`, in that order: 7.5%, 7.74% and 5.76%.
Taken in the same sequence, the figures for `Cc1ccc2c(c1)c(-c1ccccc1)c(-c1ccccc1)n2CC(O)CN1CCN(CC=Cc2ccccc2)CC1` (stereo unspecified) were 0.38%, 1.97% and 0.7%.
For `CC[C@H](C)CNC(=O)c1cncc(-c2ccc(CNCCCc3ccccc3)cc2)c1`, in that order: 1.47%, -1.11% and -2.21%.
Consider `CC(C)CNCc1cccc(-c2cccc(CN(CCN(C)C)C(=O)Nc3ccccc3)c2)c1`, for which the inhibition worked out at 2.46% in assay [1], 4.17% in assay [2] and 0.55% in assay [3].
For `Nc1ccnc2ccc(NC(=O)CCCCCc3ccccc3)cc12`, in that order: 1.43%, 0.96% and 1.99%.
Take `COc1ccc2nc3cc(Cl)ccc3c(NCc3ccccc3)c2c1`: the inhibition was 2.39% in assay [1], 2.92% in assay [2] and -0.49% in assay [3].
In the case of `CCC(CC)(Cc1ccccc1)NC(=O)[C@H](CC(C)C)Nc1ccc(C#N)c2ccccc12`, the inhibition in assay [1] was 13.3%; in assay [2], 10.4%; in assay [3], 10.7%.
Consider `COc1ccccc1CCN(C)CCN1CCC(NC(=O)c2ccc(-c3ccc(C(F)(F)F)cc3)cc2)CC1`, for which the inhibition in assay [1] is 1.81%; in assay [2] it was 1.97%; in assay [3], 1.05%.
For `CC(C)CNCc1cccc(-c2cccc(CN(CCCN3CCN(C)CC3)C(=O)NC3CCCCC3)c2)c1`, in that order: 0.8%, 0.99% and -0.56%.
Turning to `C=C(C)C1CC=C(CN2CCC(N3CCc4cc(NC(=O)c5cc(C)on5)ccc43)C2)CC1` (stereo unspecified), the results for the inhibition in assay [1], in assay [2] and in assay [3] were 2.54%, 4.39% and 4%, respectively.
Taken in the same sequence, the figures for `O=C(NC1CCN(Cc2ccccc2O)C1)c1ccc(-c2ccccc2)cc1` (stereo unspecified) were 0.98%, 0.41% and 1.16%.
For `CC(=O)Nc1ccc(CN(Cc2ccc(OC(C)(C)C)cc2)Cc2ccc3c(c2)OCCO3)cc1`, in that order: 7.25%, 3.27% and 6.45%.
Taken in the same sequence, the figures for `CC1(C)NC(N)=NC(=N)N1OCCCOc1cccc(Cl)c1` were 3.04%, 5.38% and 2.82%.
For the compound `CCOc1cc(NCCCNc2ncc([N+](=O)[O-])cc2C)nc2ccccc12`, the inhibition in assay [1] was 1.72%; in assay [2] it was -1.69%; in assay [3], 0.83%.
On to `CC(C)NCc1ccc(-c2cccc(NC(=O)c3cccc(C#N)c3)c2)cc1`, for which the results for the inhibition in assay [1], in assay [2] and in assay [3] were 2.87%, 2.38% and -2.27%, respectively.
Taken in the same sequence, the figures for `Cc1ccc(Nc2nc(-c3ccccn3)cs2)nc1` were 75.7%, 65.5% and 69.3%.
For `CCCc1c(C(=O)OCC)c2cc(O)ccc2n1-c1ccc(OC)cc1`, in that order: 5.29%, 6.77% and 4.32%.
Taken in the same sequence, the figures for `O=C(NCCN1CCC(NC(=O)c2ccc(-c3ccccn3)s2)CC1)c1cccc(C(F)(F)F)c1` were 3.66%, 2.93% and 3.43%.

In general, inhibition refers to the drop in the measured response relative to a control, in per cent.
